Laboratory results as given in PubChem BioAssay AID1851 (National Center for Advancing Translational Sciences (NCATS), 2009).
“And” between values parts separate entries of the source, which are not always exact repeats. Equal entries are not always repeated. Hit rate of the full screen: of about 16,000 compounds, about 5,800 (36%) were called active. Not shown: some 23% with an inconclusive outcome. The call rests on the fitted dose curve; in most records, active means well fitted curve in the direction sought with a large enough effect; inconclusive means small, poorly fitted or top-dose-only effect, or effect the other way; inactive means no such curve, though single readings can be large or run the other way. Some of the results follow.

Target: Cytochrome P450 2C19 (Homo sapiens) (UniProt P33261)
Test: Cytochrome panel assay with activity outcomes
Conditions: recombinant CYP, pro-luciferin dealkylation, luminescence, p450-cyp2c19; series mostly up to 57.1 µM; activity, negative = inhibition: at the top concentration
On the % scale 0 is the no-effect control and ±100 the full control effect.

Chain of Cytochrome P450 2C19 (Homo sapiens) (P33261 whole entry, looked up): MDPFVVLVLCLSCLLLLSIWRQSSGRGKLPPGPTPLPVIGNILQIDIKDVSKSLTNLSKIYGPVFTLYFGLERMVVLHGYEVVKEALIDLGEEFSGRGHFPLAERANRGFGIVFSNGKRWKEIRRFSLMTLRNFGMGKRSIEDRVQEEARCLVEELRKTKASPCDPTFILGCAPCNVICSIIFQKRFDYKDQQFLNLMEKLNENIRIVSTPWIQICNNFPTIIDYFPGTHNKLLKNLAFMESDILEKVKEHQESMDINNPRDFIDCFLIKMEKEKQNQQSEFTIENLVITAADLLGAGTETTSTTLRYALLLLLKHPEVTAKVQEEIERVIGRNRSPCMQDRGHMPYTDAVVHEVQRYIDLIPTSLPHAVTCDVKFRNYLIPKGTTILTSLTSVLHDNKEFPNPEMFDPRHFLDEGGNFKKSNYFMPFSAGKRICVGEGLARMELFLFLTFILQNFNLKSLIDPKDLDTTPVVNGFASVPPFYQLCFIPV

AC50, active:
CCc1ccc2c(c1)cc(CN(C(=S)Nc1cccc(C)c1)C1CC1)c1nnnn12 2.24 µM
c1ccc(CCSc2nccn2-c2ccccc2)cc1 1.26 µM
c1ccc(SCCc2ccncc2)cc1 447 nM and 794 nM
CCOc1cc(/C=N/NC(=O)COc2cccc(C)c2)ccc1OC(=O)c1cccs1 8.91 µM
O=C(NC1CCCc2ccccc21)C1CCN(S(=O)(=O)N2CCCCCC2)CC1 (stereo unspecified) 17.8 µM
COc1ccc(NC(=S)N(CCc2nc3cc(C)c(C)cc3[nH]2)Cc2cccnc2)cc1 14.1 µM
CCOc1ccc(NCc2nnc(SCc3ccccc3Cl)n2-c2ccccc2)cc1 2 µM
Clc1ccc(-c2nnc(-c3ccccc3)c(N3CCSCC3)n2)cc1 14.1 µM
CC(CCc1ccccc1)NC(=O)C(=O)NCCO (stereo unspecified) 31.6 µM
O=C(Nc1cccc(NC(=O)N2CCN(c3ccccc3)CC2)c1)N1CCN(c2ccccc2)CC1 5.01 µM
COc1ccc(CNc2ncncc2-c2ccc(C(=O)N(C)C)cc2)c(OC)c1 15.8 µM
CCOC(=O)c1oc2ccccc2c1NC(=O)c1ccc2c(c1)OCO2 2.82 µM
COC(=O)C1CSC(C(=O)OC)N1C(=O)Nc1c(C)cccc1C (stereo unspecified) 7.94 µM
O=C(CCCn1c(=S)[nH]c2ccc(Br)cc2c1=O)NCC1CCCO1 (stereo unspecified) 3.55 µM
CCCc1cc(=O)oc2cc(OCc3nn[nH]n3)ccc12 25.1 µM
O=C1c2cccc3c(Nc4ccccc4Cl)c([N+](=O)[O-])cc(c23)C(=O)N1CCO 3.98 µM
COc1ccc(C(C(=O)NCc2ccccc2)N(Cc2cccs2)C(=O)c2cnccn2)cc1 (stereo unspecified) 7.08 µM
Oc1ccc(-c2[nH]ncc2-c2ccc(Cl)cc2)c(O)c1 0.251 µM
Cc1cc(C)c2c(-n3cccc3)nn(CC#N)c2n1 11.2 µM
CC1=C(C(=O)Nc2cccnc2)C(c2cccnc2)n2nc(-c3cccs3)nc2N1 (stereo unspecified) 11.2 µM
CCc1ccccc1NC(=S)NCc1ccc2c(c1)OCO2 1.26 µM
c1ccc2sc(SCSc3nc4ccccc4s3)nc2c1 1.26 µM
CCN1CCc2nc(NC(=O)CC(c3ccccc3)c3ccccc3)sc2C1 8.91 µM
N#Cc1c(NC(=O)C2CC(c3ccccc3Cl)=NO2)sc2c1CCC2 (stereo unspecified) 2 µM
COc1ccc(/C=N/NC(=O)c2cccc([N+](=O)[O-])c2)cc1OS(=O)(=O)c1ccc(C)cc1 3.16 µM
COC(=O)[C@@]1(Cc2ccccc2)[C@H]2c3cc(C(=O)N4CCCC4)n(CCc4ccccn4)c3C[C@H]2CN1C(=O)c1ccccc1 25.1 µM
COc1cc(Br)cc2cc(C(=O)NCC3CCCO3)c(=O)oc12 (stereo unspecified) 0.398 µM
COC(=O)c1ccccc1N/C=C1\CCc2c(c(C)nn2-c2ccccn2)C1=O 1.26 µM
O=C(O)CSc1sc(=S)sc1SCC(=O)O 10 µM
CSc1cccc(NC(=O)Nc2ccc(Cl)cc2)c1 2 µM
Cc1[nH]nc(Nc2ccccc2)c1[N+](=O)[O-] 14.1 µM
CCCCCn1c(=O)c(C(=O)c2ccccc2)nc2ccccc21 2 µM

AC50, inactive:
O=C(NCC1CCC(C(=O)O)CC1)OCc1ccccc1 (stereo unspecified)
CCN(CC)CCNC(=O)c1cc(Cl)c(N)cc1OC

activity, negative = inhibition, inactive:
CN(C)C[C@H]1CCC[C@@H](CN(C)C)C1=O 19.2% [at 11.4 µM]
Nc1nc(N)[n+]([O-])c(N)c1NCO 33.1% [at 11.4 µM]
CN(C)c1ncc2nc(-c3cc(F)cc(F)c3)c(=O)n(Cc3ccc(F)cc3)c2n1 36.3%
Cc1ccc(S(=O)(=O)NCc2ccccc2)cc1 -39.9%
CC12CCC(C(=O)O)(C/C1=N\O)C2(C)C (stereo unspecified) -19.9%
CCCC(=O)Nc1nc(-c2ccc3c(c2)CCN3S(C)(=O)=O)cs1 -24.4%
CCOc1[nH]n(-c2ccc(Cl)cc2)c(=O)c1C=Nc1ccc(O)cc1 -6.82%
CO[C@H]1C=CO[C@]2(C)Oc3c(C)c(O)c4c(O)c(c5c(c4c3C2=O)NC2(CCN(CC(C)C)CC2)N=5)=NC(=O)C(C)=CC=C[C@@H](C)[C@@H](O)[C@@H](C)[C@@H](O)[C@@H](C)[C@@H](OC(C)=O)[C@@H]1C -33.7% [at 25.6 µM]
COC(=O)C/C=C\[C@@H](C)[C@@H](/C=N\OC[C@@H](O)COCc1ccco1)OC -19.2% [at 11.4 µM]
CN1CCN(c2ncnc3ccc(-c4cccc(NS(C)(=O)=O)c4)cc23)CC1 -17.8%
CS(=O)(=O)N1CCC[C@@]2(CCN(c3ccccn3)C2)C1 -1%
CC(=O)NCCNc1ncnc2ccc(-c3c(C)noc3C)cc12 -43.7%
CC(c1ccccc1C(O)c1ccccc1)N(C)C (stereo unspecified) -16.6%
CS(=O)(=O)N1CCC[C@@]2(CCN(C(=O)Nc3ccccc3)C2)C1 7.58%
O=c1[nH]c2cc([N+](=O)[O-])c([N+](=O)[O-])cc2[nH]c1=O -12.4%
Cc1nc2cnc(Oc3ccccc3)nc2n(CCc2ccccc2)c1=O -27.8%
C/C(CC(=O)NCc1ccco1)=N\NC(=O)Cc1ccccc1 -5.7%
COC(=O)N1CCC2(CC1)CN(C(=O)Nc1ccc(OC)cc1)C2 3.06%
CC(=O)N1CCC2(CC1)CCN(C(=O)Nc1cccc(F)c1)CC2 -4.74%
NCCNC(=O)c1ncsc1-c1cccc(F)c1 -22.7%
CCOC(=O)CNC(=O)c1cccnc1 -3.68%
COc1ccc(Oc2ncc3nc(-c4cccs4)c(=O)n(C)c3n2)cc1 -22.2%
Cc1n[nH]c(=O)[nH]c1=O 13.1% [at 25.6 µM]
C=CCN1C(=O)CN=C1Nc1ccccc1 -10.4%
O=c1n(-c2ccccc2)c(=O)n2n1CC[C@H]1/C(=N\OCc3ccccc3)[C@H]3O[C@@H]3[C@@H](O)[C@@H]12 44.7% [at 11.4 µM]
O=C(O)/C=C\C(=O)Nc1ccc2c(c1)-c1ccccc1C2 -24.1% [at 11.4 µM]
Cc1ccccc1-c1cc(NCCN2CCOCC2)ncn1 -8.59%
O=c1c(-c2ccc(Cl)cc2)nc2cnc(N3CCOCC3)nc2n1C1CC1 -2.62%
C/C(=N\NC(=O)COc1ccc([N+](=O)[O-])cc1)C(C)(C)C 0.313%
CC(=O)Nc1ccc([N+](=O)[O-])cn1 -29.9%
CCOc1ccc2ccccc2c1C(=O)N[C@@H]1C(=O)N2[C@@H]1SC(C)(C)[C@@H]2C(=O)O 6.01% [at 25.6 µM]
CN(N=O)c1ccc(/C=C\c2ccnc3ccccc23)cc1 14.4% [at 11.4 µM]
